# Measurements reported in PubChem BioAssay (NCATS).
# Results filed as inconclusive are left out. Entries that show only a call come without a potency. Active and inactive are the calls of the source. Unless noted, calls follow the shape of the dose curve; as a rule, active = well fitted curve in the direction sought with a large enough effect; inconclusive = small, poorly fitted or top-dose-only effect, or another doubt; inactive = no such curve, though single readings can be large; an effect the other way counts as inactive or inconclusive.
# Experiments:
# [1] = target: Thyrotropin-releasing hormone receptor (Homo sapiens) (UniProt P34981); test: qHTS for Small Molecule Agonists and Allosteric Enhancers of Human TRH Receptor: Validation Screen for Agonists (AID 493127;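 active = calcium activation more than 3 SD above the typical response in the agonist read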;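 also: intracellular calcium rise by fluo-8 fluorescence before TRH EC20 addition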); details: TRH receptor agonist cell assay; at 2 µM; stronger effect = higher value
# Summary of the method: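 TRHR-expressing cells were plated overnight in serum-containing medium, then loaded with fluo-8 calcium dye at room temperature for 30 min–1.5 h. After a 10 s baseline, compound was pin-transferred and calcium fluorescence (ex 480/em 530) read kinetically for agonist response.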
# [2] = Nrf2 qHTS screen for inhibitors: Validation (AID 493153; active = well fitted inhibition curve with a large enough effect in the main read-out, with a control signal flat, not every such curve was filed as active); details: A549 ARE-Fluc reporter, 18-24 h; Potency: luciferase luminescence; viability change: measured here: cytotoxicity max response; luciferase luminescence, at 46.1 µM (top of the series)
# Summary of the method: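 A549 cells carrying an ARE-driven firefly luciferase reporter, in 5% FBS OPTI-MEM, were treated with compounds in concentration-response for 18-24 h at 37°C. Viability was read by CellTiter-Fluor fluorescence, then Nrf2 activity by luciferase luminescence.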
# [3] = qHTS for Inhibitors of Cell Surface uPA Generation: Validation Assay (AID 493164); details: mouse cells, plasminogen activation; series mostly up to 38.3 µM;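 also: RAW 264.7 macrophage cells exposed to compound for 18 h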
# Summary of the method: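 RAW 264.7, 4000 cells/well, o/n plating; cpd 7-pt 1:5 dilution 2.45 nM–38.3 uM final; 18 h, 37 C/5% CO2; ATP-Lite, 5 s luminescence exposure.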
# [4] = target: Galactokinase (Homo sapiens) (UniProt P51570); test: qHTS Validation Assay for Inhibitors of Human Galactokinase (GALK) (AID 493189); details: purified human GALK enzyme activity, qHTS 7-point titration; series mostly up to 57.5 µM
# Summary of the method: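 Luminescence from leftover ATP (Kinase-Glo Plus, 10 min) served as read-out after a 1 h room-temperature reaction of 5 nM GALK, 100 uM galactose and 35 uM ATP at pH8.0.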
# [5] = Validation screen for small molecules that induce DNA re-replication in SW480 colon adenocarcinoma cells (AID 504364); details: DNA re-replication phenotype (high-content imaging); series mostly up to 46.1 µM
# Summary of the method: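 SW480 cells seeded at 250 per well were exposed to compound or DMSO for 48 hr at 37 C, 5% CO2, then stained with Hoechst for 40 min. DNA content per nucleus was imaged (405 nm ex, 500-530 nm em).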
# [6] = target: Peptidyl-prolyl cis-trans isomerase NIMA-interacting 1 (Homo sapiens) (UniProt Q13526); test: qHTS Validation Assay to Find Inhibitors of Pin1 (AID 504536; active = well fitted inhibition curve with a large enough effect in the polarisation, with a control signal flat, not every such curve was filed as active; the % refers to the polarisation; also: potency is read from the fitted curve at half-maximal effect); details: Pin1 fluorescence polarization peptide binding assay; series mostly up to 57.5 µM
# Summary of the method: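 Fluorescence polarization competition: compounds (titration) displace HiFluor-488-labeled Pin1-1b peptide from Pin1 (0.3 uM final) in pH 7.5 HEPES buffer with DTT, 10 min at room temperature; %Activity normalized to no-enzyme wells, curves fitted.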
# [7] = target: Phosphoglycerate kinase, glycosomal (Trypanosoma brucei brucei) (UniProt P07378); test: qHTS Validation Assay to Find Inhibitors of Phosphoglycerate Kinase (AID 504547); details: enzymatic PGK inhibition, coupled luminescence read-out; series mostly up to 57.5 µM; also: potency is read from the fitted curve at half-maximal effect
# Summary of the method: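 Inhibition of the enzyme is judged by a Kinase-Glo Plus luminescent signal following a one-hour incubation at room temperature. Because 1,3-BPG is unstable, it is made in situ by GAPDH at 100nM final; no-PGK wells define the baseline.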
# [8] = Inducers of the Endoplasmic Reticulum Stress Response (ERSR) in human glioma: Validation (AID 504836); details: human glioma cells, ER stress response reporter; series mostly up to 38.3 µM
# Summary of the method: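 ERSR induction read as luciferase luminescence (Bright-Glo, 10 min at room temperature) in stably transfected human U87-MG glioma cells exposed to compounds for 16 h, using GRP78 as sensor.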
# [9] = target: Estrogen receptor (Homo sapiens) (UniProt P03372); test: qHTS assay for small molecule agonists of estrogen receptor alpha signaling (AID 588514; calls by dose curve; also: nearly all actives have a fitted effect of over 70% in size); details: ER-alpha-UAS-bla HEK293, beta-lactamase ratio, 18 h; series mostly up to 76.8 µM
# Summary of the method: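 ER-alpha-UAS-bla GripTite HEK 293 cells in medium with 2% charcoal/dextran-treated FBS were treated with compound titrations at 37 C for 18 hrs; beta-lactamase reporter read by CCF4 fluorescence after 2 hrs at RT.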
# [10] = target: Bile acid receptor (Homo sapiens) (UniProt Q96RI1); test: qHTS assay for small molecule antagonists of farnesoid X receptor signaling (AID 588526; calls by dose curve); details: HEK293T FXR-UAS-bla, beta-lactamase ratio, antagonist mode; series mostly up to 76.7 µM
# Summary of the method: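 Beta-lactamase reporter antagonist mode: HEK293T FXR-UAS-bla cells, titrated compound, CDCA stimulation, 16 h 37 C, CCF4 dye 2 h RT. Data normalized to CDCA 50 uM and DMSO; Hill-fit IC50.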
# [11] = target: Bile acid receptor (Homo sapiens) (UniProt Q96RI1); test: qHTS assay for small molecule agonists of farnesoid X receptor signaling (AID 588527; calls by dose curve); details: HEK293T FXR-UAS-bla, beta-lactamase ratio, 16 h; stronger effect = higher value
# Summary of the method: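 Agonist-mode beta-lactamase reporter in GeneBLAzer FXR-UAS-bla HEK293T cells, titration up to 92 uM, 16 h exposure at 37 C, CCF4 fluorescence. Response scaled to DMSO (0%) and 100 uM chenodeoxycholic acid (100%), then Hill-fitted for EC50 and efficacy.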
# [12] = target: Glucocorticoid receptor (Homo sapiens) (UniProt P04150); test: qHTS assay for small molecule agonists of glucocorticoid receptor signaling (AID 588532; active = well fitted curve in the direction sought with a large enough effect in the signal ratio, with a control signal flat; the % refers to the signal ratio); details: HeLa MMTV-bla, beta-lactamase ratio, agonist, 18 h; stronger effect = higher value; percent of dexamethasone control, DMSO zero
# Summary of the method: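 Using MMTV-bla HeLa cells in medium with 1% stripped FBS and 25 mM HEPES, compounds were titrated and incubated overnight-length (18 h). Beta-lactamase cleavage of CCF4 was quantified by dual-emission fluorescence.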
# [13] = target: phosphoglycerate mutase (Leishmania major) (UniProt Q4Q090); test: qHTS Validation Assay to Find Inhibitors of Phosphoglycerate Mutase (AID 504548); details: biochemical enzyme activity; Potency: inhibition qHTS; series mostly up to 57.5 µM;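 also: end-point luminescence from Kinase-GloPlus after the PGAM reaction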
# Summary of the method: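 L. major PGAM (1.25nM final) was added to substrate buffer and pinned compound, incubated 45 minutes at room temperature, then Kinase-GloPlus added; luminescence read after 10 minutes. Buffer: 100 mM TEA pH 7.6, 5 mM MgCl2, 0.01% Tween-20.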
# [14] = target: Ubiquitin carboxyl-terminal hydrolase 1 (Homo sapiens) (UniProt O94782); test: Inhibitors of USP1/UAF1: Pilot qHTS (AID 504865); details: purified USP1/UAF1, Ub-rhodamine cleavage fluorescence; series mostly up to 114 µM; also: nearly all actives have a fitted effect of over 35% in size; also: potency is read from the fitted curve at half-maximal effect
# Summary of the method: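 1nM USP1/UAF1 + cpd, 15 min RT; start w/ Ub-Rho 150nM final; kinetic FL 480/540 nm, 6 reads q60 s. Buffer 50mM HEPES pH 7.8, 0.5mM EDTA, 1mM TCEP, 0.01% Tween-20, 0.1 mg/ml BSA.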
# [15] = qHTS for Inhibitors of ATXN expression: Validation of Cytotoxic Assay (AID 588349); details: cytotoxicity counter-screen for ATXN expression inhibitors, cell viability; series mostly up to 57.1 µM
# Summary of the method: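 HEK293 cells were dosed with titrated compounds for 72 hr at 37 degrees C. Viability was read by CellTiter Glo luminescence, with intracellular ATP as the marker of cell survival.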
# [16] = qHTS for Inhibitors of ATXN expression: Validation (AID 588378); details: cell-based ATXN2 expression reporter assay, luminescence; series mostly up to 57.1 µM; also: nearly all actives have a fitted effect of over 75% in size; also: potency is read from the fitted curve at half-maximal effect
# Summary of the method: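 Cells: HEK293-ATXN2-FFLuc, phenol-red free DMEM, 2 h attachment. Compound pin-transfer, 24 h, 37 degrees C, 5% CO2. CellTiter-Fluor 30 min, Ex405/Em525; Bright-Glo 5 min, luminescence 2 s exposure.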
# [17] = target: DNA dC->dU-editing enzyme APOBEC-3G (Homo sapiens) (UniProt Q9HC16); test: qHTS for inhibitors of Vif-A3G interactions: Validation (AID 588379); details: Vif-A3G protein interaction assay; series mostly up to 46.1 µM
# Summary of the method: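 HeLa cells stably expressing Vif and A3G-eYFP, 700 cells/well, incubated overnight at 37 deg C, then exposed to compound overnight at 37 deg C. Inhibition of Vif-mediated degradation read as increased yellow fluorescence (Ex 488/Em 500-530) by laser-scanning cytometry.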
# DNA dC->dU-editing enzyme APOBEC-3G (Homo sapiens), sequence (Q9HC16 whole entry, looked up): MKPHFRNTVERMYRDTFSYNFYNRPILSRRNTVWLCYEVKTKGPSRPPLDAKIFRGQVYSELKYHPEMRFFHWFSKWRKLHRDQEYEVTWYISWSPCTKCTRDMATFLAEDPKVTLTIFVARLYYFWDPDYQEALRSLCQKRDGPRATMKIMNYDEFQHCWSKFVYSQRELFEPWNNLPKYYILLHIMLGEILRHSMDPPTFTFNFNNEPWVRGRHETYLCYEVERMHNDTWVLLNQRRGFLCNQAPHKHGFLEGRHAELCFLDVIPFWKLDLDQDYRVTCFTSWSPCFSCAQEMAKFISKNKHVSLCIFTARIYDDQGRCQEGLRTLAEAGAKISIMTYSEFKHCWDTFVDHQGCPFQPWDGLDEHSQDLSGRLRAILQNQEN
# Galactokinase (Homo sapiens), sequence (P51570 whole entry, looked up): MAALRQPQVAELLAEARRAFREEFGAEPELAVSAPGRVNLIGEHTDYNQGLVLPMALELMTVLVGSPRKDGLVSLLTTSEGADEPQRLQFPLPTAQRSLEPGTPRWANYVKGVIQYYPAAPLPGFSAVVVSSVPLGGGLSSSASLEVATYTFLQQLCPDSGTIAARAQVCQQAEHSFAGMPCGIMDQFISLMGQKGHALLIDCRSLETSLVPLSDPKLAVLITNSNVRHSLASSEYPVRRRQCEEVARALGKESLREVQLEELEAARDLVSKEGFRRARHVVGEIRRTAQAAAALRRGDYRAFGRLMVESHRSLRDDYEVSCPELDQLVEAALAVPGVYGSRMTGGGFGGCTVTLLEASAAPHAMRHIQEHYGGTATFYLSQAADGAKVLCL
# Thyrotropin-releasing hormone receptor (Homo sapiens), sequence (P34981 whole entry, looked up): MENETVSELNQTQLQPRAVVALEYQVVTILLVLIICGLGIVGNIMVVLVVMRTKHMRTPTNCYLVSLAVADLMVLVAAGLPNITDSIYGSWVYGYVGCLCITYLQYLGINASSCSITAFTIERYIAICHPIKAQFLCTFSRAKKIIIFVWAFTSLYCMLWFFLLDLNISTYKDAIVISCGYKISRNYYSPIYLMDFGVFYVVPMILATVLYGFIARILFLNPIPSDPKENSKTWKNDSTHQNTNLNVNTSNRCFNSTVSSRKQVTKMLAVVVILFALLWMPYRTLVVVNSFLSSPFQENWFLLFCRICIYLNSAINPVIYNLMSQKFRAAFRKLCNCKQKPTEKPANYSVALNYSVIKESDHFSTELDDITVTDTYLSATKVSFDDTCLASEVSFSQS
# Phosphoglycerate kinase, glycosomal (Trypanosoma brucei brucei), sequence (P07378 whole entry, looked up): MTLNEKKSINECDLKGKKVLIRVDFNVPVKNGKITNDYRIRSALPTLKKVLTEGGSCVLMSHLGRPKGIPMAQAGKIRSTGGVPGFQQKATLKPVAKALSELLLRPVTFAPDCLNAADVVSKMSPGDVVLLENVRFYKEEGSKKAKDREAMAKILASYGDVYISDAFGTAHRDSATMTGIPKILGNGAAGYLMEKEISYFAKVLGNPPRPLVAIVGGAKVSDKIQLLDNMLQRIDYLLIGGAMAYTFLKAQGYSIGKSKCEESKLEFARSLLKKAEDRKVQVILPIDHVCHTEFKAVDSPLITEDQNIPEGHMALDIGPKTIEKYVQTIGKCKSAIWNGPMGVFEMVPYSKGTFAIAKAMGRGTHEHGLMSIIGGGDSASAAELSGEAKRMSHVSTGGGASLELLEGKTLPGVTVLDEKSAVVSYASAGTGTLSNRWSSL
# phosphoglycerate mutase (Leishmania major), sequence (Q4Q090 1-553): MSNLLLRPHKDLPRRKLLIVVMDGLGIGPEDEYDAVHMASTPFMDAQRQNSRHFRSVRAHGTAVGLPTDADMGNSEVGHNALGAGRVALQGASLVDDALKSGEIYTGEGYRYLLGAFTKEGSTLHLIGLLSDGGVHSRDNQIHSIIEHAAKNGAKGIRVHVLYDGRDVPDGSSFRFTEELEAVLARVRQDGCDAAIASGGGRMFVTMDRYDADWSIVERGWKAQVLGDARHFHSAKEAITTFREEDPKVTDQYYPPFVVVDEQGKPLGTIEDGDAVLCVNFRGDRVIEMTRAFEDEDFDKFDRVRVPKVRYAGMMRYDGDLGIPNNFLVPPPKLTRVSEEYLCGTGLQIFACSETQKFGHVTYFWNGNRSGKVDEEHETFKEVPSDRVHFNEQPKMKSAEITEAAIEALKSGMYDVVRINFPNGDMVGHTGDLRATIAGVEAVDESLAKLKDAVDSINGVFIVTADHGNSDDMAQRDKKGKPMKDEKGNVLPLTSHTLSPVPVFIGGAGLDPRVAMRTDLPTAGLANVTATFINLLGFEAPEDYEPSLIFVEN
# Ubiquitin carboxyl-terminal hydrolase 1 (Homo sapiens), sequence (O94782 whole entry, looked up): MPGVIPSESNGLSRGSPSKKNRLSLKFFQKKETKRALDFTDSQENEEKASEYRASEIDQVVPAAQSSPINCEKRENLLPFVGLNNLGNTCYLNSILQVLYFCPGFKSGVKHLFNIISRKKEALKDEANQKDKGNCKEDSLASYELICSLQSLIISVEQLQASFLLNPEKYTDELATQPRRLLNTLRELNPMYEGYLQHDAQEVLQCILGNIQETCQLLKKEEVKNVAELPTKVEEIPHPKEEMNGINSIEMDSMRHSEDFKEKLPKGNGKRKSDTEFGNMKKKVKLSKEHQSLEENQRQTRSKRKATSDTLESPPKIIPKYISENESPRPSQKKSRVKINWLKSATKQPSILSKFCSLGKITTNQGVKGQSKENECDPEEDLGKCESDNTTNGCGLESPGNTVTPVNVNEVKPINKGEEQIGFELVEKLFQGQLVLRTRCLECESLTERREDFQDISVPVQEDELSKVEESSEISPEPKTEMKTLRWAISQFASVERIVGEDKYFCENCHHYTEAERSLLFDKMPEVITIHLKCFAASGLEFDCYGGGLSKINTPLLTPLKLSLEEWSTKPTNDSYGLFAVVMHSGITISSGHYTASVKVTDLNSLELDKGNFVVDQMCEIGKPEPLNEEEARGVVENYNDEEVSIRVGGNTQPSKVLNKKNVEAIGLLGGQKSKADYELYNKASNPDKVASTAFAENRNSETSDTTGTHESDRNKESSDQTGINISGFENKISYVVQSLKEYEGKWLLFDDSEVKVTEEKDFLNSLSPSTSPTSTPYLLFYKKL
# Peptidyl-prolyl cis-trans isomerase NIMA-interacting 1 (Homo sapiens), sequence (Q13526 whole entry, looked up): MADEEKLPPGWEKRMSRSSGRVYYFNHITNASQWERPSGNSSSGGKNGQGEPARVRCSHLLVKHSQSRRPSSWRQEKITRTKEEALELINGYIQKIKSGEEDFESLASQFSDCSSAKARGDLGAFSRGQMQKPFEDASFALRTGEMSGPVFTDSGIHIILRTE
# Bile acid receptor (Homo sapiens), sequence (Q96RI1 whole entry, looked up): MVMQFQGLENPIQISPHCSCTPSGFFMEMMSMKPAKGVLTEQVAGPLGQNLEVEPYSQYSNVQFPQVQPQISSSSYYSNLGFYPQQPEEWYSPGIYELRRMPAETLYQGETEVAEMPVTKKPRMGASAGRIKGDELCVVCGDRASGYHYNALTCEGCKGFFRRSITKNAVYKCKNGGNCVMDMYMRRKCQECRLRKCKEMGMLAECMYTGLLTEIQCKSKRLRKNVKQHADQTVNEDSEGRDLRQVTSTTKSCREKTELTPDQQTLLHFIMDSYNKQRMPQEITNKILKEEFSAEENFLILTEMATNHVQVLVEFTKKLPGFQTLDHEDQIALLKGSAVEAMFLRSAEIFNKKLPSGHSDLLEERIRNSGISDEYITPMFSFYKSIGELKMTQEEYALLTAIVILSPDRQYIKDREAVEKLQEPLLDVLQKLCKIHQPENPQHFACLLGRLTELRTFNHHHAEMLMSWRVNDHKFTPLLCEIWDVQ
# Estrogen receptor (Homo sapiens), sequence (P03372 whole entry, looked up): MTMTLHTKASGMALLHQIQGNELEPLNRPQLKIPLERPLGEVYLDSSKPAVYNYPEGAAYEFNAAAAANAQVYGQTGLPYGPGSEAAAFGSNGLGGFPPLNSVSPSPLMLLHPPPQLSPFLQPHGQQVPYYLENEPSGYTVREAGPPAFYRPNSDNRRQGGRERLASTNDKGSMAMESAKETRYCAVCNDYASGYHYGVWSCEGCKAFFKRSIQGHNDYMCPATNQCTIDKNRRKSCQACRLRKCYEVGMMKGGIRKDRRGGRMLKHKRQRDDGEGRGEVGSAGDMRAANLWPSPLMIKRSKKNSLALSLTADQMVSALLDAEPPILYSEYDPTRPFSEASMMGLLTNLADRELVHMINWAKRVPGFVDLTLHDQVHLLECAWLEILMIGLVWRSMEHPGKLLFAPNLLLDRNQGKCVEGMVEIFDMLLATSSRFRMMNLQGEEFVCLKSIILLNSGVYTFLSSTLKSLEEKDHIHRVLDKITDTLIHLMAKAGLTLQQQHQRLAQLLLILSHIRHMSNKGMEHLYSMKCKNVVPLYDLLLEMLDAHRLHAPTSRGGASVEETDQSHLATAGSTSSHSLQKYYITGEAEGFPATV
# Glucocorticoid receptor (Homo sapiens), sequence (P04150 whole entry, looked up): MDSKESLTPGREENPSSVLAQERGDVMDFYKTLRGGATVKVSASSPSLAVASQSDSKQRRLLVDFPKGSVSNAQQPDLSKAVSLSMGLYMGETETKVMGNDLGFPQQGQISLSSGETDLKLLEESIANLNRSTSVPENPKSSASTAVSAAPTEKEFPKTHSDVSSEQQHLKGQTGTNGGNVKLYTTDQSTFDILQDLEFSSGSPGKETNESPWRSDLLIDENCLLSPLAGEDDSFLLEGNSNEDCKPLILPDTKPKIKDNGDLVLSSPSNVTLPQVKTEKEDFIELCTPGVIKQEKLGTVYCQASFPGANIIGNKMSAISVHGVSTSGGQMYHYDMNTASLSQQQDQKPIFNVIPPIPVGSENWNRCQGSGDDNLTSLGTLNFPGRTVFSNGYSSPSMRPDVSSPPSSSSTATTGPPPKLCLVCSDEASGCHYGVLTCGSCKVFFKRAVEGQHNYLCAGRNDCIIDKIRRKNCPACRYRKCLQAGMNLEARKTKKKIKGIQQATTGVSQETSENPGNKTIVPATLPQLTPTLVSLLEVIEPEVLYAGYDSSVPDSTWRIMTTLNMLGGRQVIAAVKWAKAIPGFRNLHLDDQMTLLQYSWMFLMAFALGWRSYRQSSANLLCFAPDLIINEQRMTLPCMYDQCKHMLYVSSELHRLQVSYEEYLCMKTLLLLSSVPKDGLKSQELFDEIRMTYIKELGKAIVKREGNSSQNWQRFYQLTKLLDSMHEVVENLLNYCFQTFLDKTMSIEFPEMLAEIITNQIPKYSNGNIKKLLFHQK
SMILES,activation [1],Potency [2],viability change [2],outcome [3],outcome [4],Potency [5],Potency [6],Potency [7],outcome [8],Potency [9],Potency [10],activation [11],activation [12],Potency [13],Potency [14],Potency [15],Potency [16],outcome [17]
O=C(O)c1cc[c]([Hg][Cl])cc1,1.5% (inactive),inactive,-2.02%,inactive,inactive,inactive,inactive,inactive,inactive,inactive,inactive,1.46% (inactive),5.77% (inactive),,,,,
C[N+]1(C)CCOC(O)(c2ccc(-c3ccc(C4(O)C[N+](C)(C)CCO4)cc3)cc2)C1 (stereo not drawn),1.19% (inactive),inactive,-1.71%,inactive,inactive,inactive,inactive,,inactive,,,,,inactive,inactive,inactive,inactive,
C[N+](C)(C)CCOC(=O)CBr,1.06% (inactive),inactive,-12.9%,inactive,inactive,inactive,inactive,,inactive,,,,,inactive,inactive,inactive,inactive,
CC(Cc1ccc(OCC(=O)O)cc1)NCC(O)c1cccc(Cl)c1 (stereo not drawn),0.5% (inactive),inactive,-9.13%,inactive,inactive,inactive,inactive,inactive,inactive,,,,,inactive,inactive,,inactive,
COc1ccc(CNC(=O)/C=C/c2ccc3[nH]cc(CCN(C)C)c3c2)cc1,-0.312% (inactive),inactive,-0.218%,inactive,inactive,inactive,inactive,inactive,inactive,,,,,inactive,inactive,inactive,,
CCCN(CCC)CCc1ccc(O)c(O)c1,-3.94% (inactive),inactive,-6.78%,inactive,inactive,inactive,inactive,inactive,inactive,,,,,,inactive,inactive,inactive,
C=CCN1CC[C@]23c4c5ccc(O)c4O[C@H]2/C(=N/NC(=O)c2ccccc2)CC[C@@]3(O)[C@H]1C5,1.44% (inactive),inactive,7.77%,inactive,inactive,inactive,inactive,inactive,inactive,,,,,inactive,inactive,inactive,inactive,
NCC(O)c1cc(O)c(O)cc1F (stereo not drawn),1.38% (inactive),inactive,-0.467%,inactive,inactive,inactive,inactive,,inactive,,,,,inactive,inactive,inactive,inactive,
CN1CCC(c2c[nH]c3ccc(O)cc23)CC1,1% (inactive),inactive,-1.47%,inactive,inactive,inactive,inactive,inactive,inactive,,,,,inactive,inactive,inactive,inactive,inactive
Oc1ccc2c3c1O[C@H]1c4[nH]c5ccccc5c4C[C@@]4(O)C(C2)N(CC2CC2)CCC314 (stereo partly drawn),1.69% (inactive),inactive,-8.87%,inactive,inactive,inactive,inactive,inactive,inactive,,,,,inactive,,,17.8 µM (active),
O=C1CC[C@@]2(O)C3Cc4ccc(O)c5c4C2(CCN3CC2CC2)[C@H]1O5 (stereo partly drawn),1.31% (inactive),inactive,-12.7%,inactive,inactive,inactive,inactive,inactive,inactive,,,,,inactive,inactive,inactive,inactive,
OCc1cnc[nH]1,1% (inactive),inactive,1.78%,inactive,inactive,inactive,inactive,inactive,inactive,,,,,,inactive,inactive,inactive,
NCCc1c[nH]c2ccc(C(N)=O)cc12,1.5% (inactive),inactive,4.69%,inactive,inactive,inactive,inactive,inactive,inactive,,,,,inactive,inactive,inactive,inactive,inactive
CCCN(CCC)CCc1c[nH]c2ccc(C(N)=O)cc12,0% (inactive),inactive,1.24%,inactive,inactive,inactive,inactive,inactive,inactive,,,,,inactive,inactive,,inactive,
N[C@@H](Cn1oc(=O)[nH]c1=O)C(=O)O,-0.562% (inactive),inactive,-3.31%,inactive,inactive,inactive,inactive,inactive,inactive,,,,,inactive,inactive,inactive,inactive,inactive
Cc1sc2ccccc2c1CC1=NCCN1,1.12% (inactive),inactive,-0.892%,inactive,inactive,inactive,inactive,inactive,inactive,,,,,,inactive,inactive,,
C[C@H](N)CN1CCc2ccc(Br)cc21,0.625% (inactive),inactive,-2.43%,inactive,inactive,inactive,inactive,inactive,inactive,,,,,,inactive,,15.8 µM (active),
NC(N)=Nc1ccc2[nH]c3c(c2c1)C[C@@]1(O)[C@H]2Cc4ccc(O)c5c4[C@@]1(CCN2CC1CC1)[C@H]3O5,0.188% (inactive),inactive,4.74%,inactive,inactive,inactive,inactive,inactive,inactive,,,,,inactive,79.4 µM (active),,,
NC(Cc1cc(O)c(O)cc1O)C(=O)O (stereo not drawn),1.06% (inactive),inactive,-20.4%,inactive,inactive,inactive,1.69 µM (active),0.338 µM (active),inactive,,,,,inactive,14.1 µM (active),,inactive,
